Screens (PubChem)
PostGolgi yeast: phenotypic screen on post-Golgi transport, primary screen. 98,000 tested, 0.9% active. AID 739, 2007. post-Golgi transport phenotypic cell assay. inhibition, % at 10 µM;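 further: yeast cells grown in 1536-well plates; yeast grown about 18 h at 30C before absorbance read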
hDAT+cocaine: changed hDAT dopamine uptake under cocaine IC80, either direction, primary screen, cocaine antagonist project, cell-based, LLC-PK1 hDAT, [14C]-dopamine uptake, MLSMR; 110,000 tested, 1.3% active; LLC-PK1 hDAT cells, [14C]-dopamine uptake with cocaine IC80; actives deviate in either direction; B-score at 10 µM; Sodium-dependent dopamine transporter (Homo sapiens), Q01959;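 active means Z score or B-score, a plate-position-corrected score, falls beyond the plate's 99.7% confidence bounds, in either direction; inactive means both scores lie inside the 99.7% bounds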;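 further: scored against the spread of the other compound wells on the same plate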
PostGolgi ctrl: growth inhibition of yeast control strain, primary screen, counter-screen for post-Golgi transport modulator project; inhibition, % at 10 µM; 98,000 tested, 5% active; efflux-deficient yeast background strain, growth absorbance A615, 16 h
Cav32 inh: Cav3.2 calcium influx blockers – cell-based, Fluo-4 calcium fluorescence, FDSS, MLSMR library, primary screen | Voltage-dependent T-type calcium channel subunit alpha-1H (Homo sapiens), O95180 | Cav3.2-expressing cells; hits give low values | B-score at 10 µM | 100,000 tested, 4% active | AID 449739, 2010;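 active means single-dose well whose peak fluorescence ratio is a statistical outlier from its plate by either plate-standardised score or position-corrected B-score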
TNAP act DEA: human TNAP enzyme activators, primary screen, biochemical, luminescent, intermediate phosphate acceptor level. Alkaline phosphatase, tissue-nonspecific isozyme (Homo sapiens), P05186. purified TNAP, CDP-star luminescence, 100 mM DEA, 30 min; hits give high values; scale: 0 levamisole-inhibited, 1 vehicle-only enzyme. activation factor at 20 µM. 64,000 tested, under 10 active;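 active means activation factor of at least 2 at 20 µM, relative to controls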
Target sequence (P05186 whole entry, looked up): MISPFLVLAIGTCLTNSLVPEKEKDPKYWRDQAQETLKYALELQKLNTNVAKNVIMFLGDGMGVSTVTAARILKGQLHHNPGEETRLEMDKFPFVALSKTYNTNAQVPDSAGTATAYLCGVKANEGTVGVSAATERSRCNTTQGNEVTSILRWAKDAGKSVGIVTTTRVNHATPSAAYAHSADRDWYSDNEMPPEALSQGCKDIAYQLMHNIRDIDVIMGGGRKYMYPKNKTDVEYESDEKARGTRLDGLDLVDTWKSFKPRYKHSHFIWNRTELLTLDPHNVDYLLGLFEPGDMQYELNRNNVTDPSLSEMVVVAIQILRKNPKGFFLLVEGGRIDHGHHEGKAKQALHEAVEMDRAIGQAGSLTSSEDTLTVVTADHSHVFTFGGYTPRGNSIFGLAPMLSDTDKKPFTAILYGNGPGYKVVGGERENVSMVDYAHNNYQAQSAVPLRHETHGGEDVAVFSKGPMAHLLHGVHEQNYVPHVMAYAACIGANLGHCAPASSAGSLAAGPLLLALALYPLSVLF
Smad3 inh: Smad3/FoxH1 peptide binding inhibitors, primary screen, biochemical, TR-FRET; 88,000 tested, 0.29% active; TR-FRET Smad3/Dy647-FoxH1 peptide binding, europium anti-His; AID 630, 2007; inhibition, % at 25 µM; Mothers against decapentaplegic homolog 3 (Homo sapiens), P84022;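 active means compounds that reduce the energy-transfer binding signal between the protein and its labelled peptide by more than half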;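 further: 0% = Smad3 plus labelled peptide maximal FRET and 100% = peptide-only background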
* hit, by the source's call. Most compounds without a hit are left out; they make up all but 8.7% or so of the library. Unless noted, no stated cut-off is given here; in the data, active means inhibition above about 30%; inactive means the rest.

Screening O=C(CN(c1ccc(F)cc1)S(=O)(=O)c1ccc2c(c1)OCCO2)Nc1ccccc1 returned PostGolgi yeast 32.8*, hDAT+cocaine -0.167, PostGolgi ctrl 7.4, Cav32 inh -0.531 and Smad3 inh -0.2.
O=C(c1cccc2c1C(=O)N(Cc1cccnc1)C2)N1CCN(c2ccccc2)CC1 was read as PostGolgi yeast 13.6, hDAT+cocaine 0.543, PostGolgi ctrl -0.9, Cav32 inh 0.853, TNAP act DEA 0.9 and Smad3 inh -3.5.
`C=CCOC(=O)CCCC(=O)NC1CCCCC1` gave PostGolgi yeast 0.0, hDAT+cocaine 0.558, PostGolgi ctrl 2.9, Cav32 inh 0.558, TNAP act DEA 1 and Smad3 inh -12.4.
`N#CC1=C(SCC(=O)c2ccc(Br)cc2)NC2=C(C(=O)CCC2)C1c1ccco1` (stereo not given) gave PostGolgi yeast 13.7, PostGolgi ctrl 15.4, TNAP act DEA 0.9 and Smad3 inh -4.5.
`Cc1ccc(S(=O)(=O)N2CCN(CC(=O)NC3CCCc4ccccc43)CC2)cc1C` (stereo not given) gave PostGolgi yeast 1.8, hDAT+cocaine 0.547, PostGolgi ctrl 19.0 and Cav32 inh -3.29.
CCOCCCNC(=O)c1cc2sc(Cl)cc2n1CC was read as PostGolgi yeast 38.7*, hDAT+cocaine -0.262, PostGolgi ctrl 7.4, Cav32 inh -1.87, TNAP act DEA 0.9 and Smad3 inh 18.7.
For O=C(NCC(c1cccnc1)N1CCN(c2ccccc2F)CC1)c1cccc(Cl)c1 (stereo not given) the results were PostGolgi yeast 47.0*, hDAT+cocaine 0.675, PostGolgi ctrl 24.1, Cav32 inh -3.25, TNAP act DEA 0.9 and Smad3 inh 0.7.
`O=C(CSc1nnc(Cc2cccs2)n1Cc1ccco1)Nc1cccc(Cl)c1` gave PostGolgi yeast 10.5, hDAT+cocaine -0.42, PostGolgi ctrl 2.0, Cav32 inh -3.48, TNAP act DEA 0.9 and Smad3 inh -4.8.
COc1ccc(NC(=O)C2Cc3ccccc3CN2C(=O)c2ccccc2)cn1 (stereo not given) was read as PostGolgi yeast 23.7, hDAT+cocaine 2.93*, PostGolgi ctrl 6.4, Cav32 inh -0.367, TNAP act DEA 1 and Smad3 inh 2.3.
COC(=O)C1CCN(C(=O)C(C)Oc2ccc(Cl)cc2Cl)CC1 (stereo not given) was read as PostGolgi yeast -5.0, hDAT+cocaine 0.421, PostGolgi ctrl 16.3, Cav32 inh -0.826, TNAP act DEA 0.9 and Smad3 inh 1.4.
CCOc1ccccc1C1N(c2ccc(OC)cc2)C(=O)C2CCCN21 (stereo not given) was read as PostGolgi yeast -2.2, hDAT+cocaine 1.38, PostGolgi ctrl 33.6*, Cav32 inh -1.53, TNAP act DEA 1 and Smad3 inh -4.0.
`Cc1ccccc1C(=O)Oc1cccc(Nc2ncnc3ccccc23)c1` gave hDAT+cocaine 0.368 and Cav32 inh -4.84*.
CCOC(=O)c1nn(-c2ccc(Br)cc2)cc1C(=O)c1cccc2ccccc12 was read as PostGolgi yeast 2.4, hDAT+cocaine 1.01, PostGolgi ctrl 31.1* and Cav32 inh -1.37.
Screening COc1ccc(OC)c(NC(=O)CSc2nnc(Cc3cccn3C)n2CCc2ccccc2)c1 returned PostGolgi yeast -2.9, hDAT+cocaine 2.97*, PostGolgi ctrl 0.2, Cav32 inh -3.63 and TNAP act DEA 1.
For CCOC(=O)CN1C(=O)C(O)(C2CCc3ccccc3C2=O)c2ccccc21 (stereo not given) the results were PostGolgi yeast 2.7, hDAT+cocaine 0.671, PostGolgi ctrl 6.4, Cav32 inh -1.75, TNAP act DEA 0.9 and Smad3 inh -6.7.
COc1ccc(Cl)cc1NC(=O)CN(C)C(C)C(=O)NCC1CCCCC1 (stereo not given) was read as PostGolgi yeast 1.0, hDAT+cocaine 1.52, PostGolgi ctrl 19.6, Cav32 inh -1.01, TNAP act DEA 0.9 and Smad3 inh 10.9.
`c1ccc(Cn2nnnc2C(c2ccccn2)N2CCN(c3ccccc3)CC2)cc1` (stereo not given) gave PostGolgi yeast 4.7, hDAT+cocaine -0.394, PostGolgi ctrl 11.0, Cav32 inh -1.16 and Smad3 inh -11.3.
`COc1ccccc1N1CCN(C(CNS(=O)(=O)c2ccc(C)cc2)c2cccnc2)CC1` (stereo not given) gave PostGolgi yeast -2.7, hDAT+cocaine 1.06, PostGolgi ctrl 4.4, Cav32 inh -0.429, TNAP act DEA 1 and Smad3 inh 5.5.
O=C(CCCSc1ccccc1)Nc1nc(-c2ccccn2)cs1 was read as PostGolgi yeast 7.6, hDAT+cocaine 0.0626, PostGolgi ctrl 7.8, Cav32 inh -6.34* and Smad3 inh -2.6.
`O=c1c2ccccc2ncn1Cc1ccco1` gave PostGolgi yeast -8.3, hDAT+cocaine -0.868, PostGolgi ctrl 5.0, Cav32 inh 0.617, TNAP act DEA 1 and Smad3 inh 7.3.
Screening COc1ccccc1/C=C/C(=O)c1cc(Br)ccc1OC(=O)c1ccco1 returned hDAT+cocaine 2.58* and Cav32 inh -4.49*.
Screening Cc1ccc(C)c(NC(=O)CSc2nnc(CSc3nc(C)cc(C)n3)n2Cc2ccco2)c1 returned PostGolgi yeast -8.7, hDAT+cocaine 1.71, PostGolgi ctrl 2.7, Cav32 inh -1.36, TNAP act DEA 0.9 and Smad3 inh 0.8.
`COc1ccc([C@@H](Nc2ccccn2)c2cc(C(C)(C)C)cc(C(C)(C)C)c2O)cc1` gave Smad3 inh 69.4*.
`N#Cc1cc2c(nc1SCC1COc3ccccc3O1)CCC2` (stereo not given) gave PostGolgi yeast -6.3, hDAT+cocaine -0.549, PostGolgi ctrl 20.1, Cav32 inh -6.24* and TNAP act DEA 0.9.
Screening O=C(NC1CCCC1)C(c1ccccc1)N(C(=O)c1ccno1)c1ccccc1 (stereo not given) returned hDAT+cocaine -0.456, Cav32 inh 0.575 and Smad3 inh 7.1.
`CCOc1cc(NC(=O)c2ccco2)c(OCC)cc1NC(=O)CCc1ccccc1OC` gave PostGolgi yeast -3.8, hDAT+cocaine -0.238, PostGolgi ctrl 1.6, Cav32 inh 0.00227 and TNAP act DEA 0.9.
CCc1ccc(-c2nc(CN3CCCC(C(=O)NCCc4ccc(OC)c(OC)c4)C3)c(C)o2)cc1 (stereo not given) was read as PostGolgi yeast 7.0, hDAT+cocaine 1.36, PostGolgi ctrl 3.5, Cav32 inh -5.8*, TNAP act DEA 0.9 and Smad3 inh 6.8.
Cc1cc(/C=C2/SC(=S)N(c3cccc(Cl)c3)C2=O)c(C)n1-c1cccnc1 was read as hDAT+cocaine 0.00928 and Cav32 inh -0.264.
Screening O=C(c1ccccc1)N1CCN(C(=O)c2ccccc2Br)CC1 returned PostGolgi yeast 2.2, hDAT+cocaine -7.74*, PostGolgi ctrl -1.8, Cav32 inh 0.673, TNAP act DEA 1 and Smad3 inh 6.1.
